# Measured values as given in ChEMBL document CHEMBL3433997, “St. Jude Leishmania screening dataset” (2016).
# Molecular target: Solute carrier family 2, facilitated glucose transporter member 1 (Homo sapiens) (UniProt P11166)
# Experiment: ST_JUDE_LEISH: Cytotoxicity at 2uM final concentration against transgenic Leishmania Mexicana promastigotes LmGLUT1 that are glucose transport deficient and complemented with the human glucose transporter GLUT1. Activity is measured by DNA content using SYBR green in vitro
# Type: functional
# Sequence of Solute carrier family 2, facilitated glucose transporter member 1 (Homo sapiens) (P11166 whole entry): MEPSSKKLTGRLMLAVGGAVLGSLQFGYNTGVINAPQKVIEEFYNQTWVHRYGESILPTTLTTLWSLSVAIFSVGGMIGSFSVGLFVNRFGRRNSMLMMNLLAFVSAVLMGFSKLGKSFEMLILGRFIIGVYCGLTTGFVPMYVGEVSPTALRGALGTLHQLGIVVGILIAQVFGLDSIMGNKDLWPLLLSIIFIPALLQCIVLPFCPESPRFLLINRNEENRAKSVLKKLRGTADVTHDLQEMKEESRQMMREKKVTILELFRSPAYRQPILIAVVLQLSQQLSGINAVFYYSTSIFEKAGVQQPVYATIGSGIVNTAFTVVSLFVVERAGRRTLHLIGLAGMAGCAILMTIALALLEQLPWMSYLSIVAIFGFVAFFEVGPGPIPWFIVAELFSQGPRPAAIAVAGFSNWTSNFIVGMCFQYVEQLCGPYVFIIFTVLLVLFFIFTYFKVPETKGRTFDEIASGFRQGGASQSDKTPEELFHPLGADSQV
row,Compound,inhibition [%]
1,COc1ccc2c(=O)c(-c3ccc(OC(F)(F)F)cc3)c(C)[nH]c2c1,-0.72
2,CC(C)(C)OC(=O)N[C@@H](CS(=O)(=O)CCNC(=N)COCc1ccccc1)C(=O)OC(C)(C)C,7.09
3,O=C(O)C1CC(=O)N(c2ccc(Cl)cc2)C1 (centres undefined),-1.68
4,O=S(=O)(Nc1cccc(CCN2CCC(N3CCCCC3)CC2)c1)c1ccc(-c2ccccc2)cc1,3.35
5,CCOc1cc(CC)ccc1C1CCN(CCN2CCC(CNC(=O)c3ccc(-c4ccc(C#N)cc4)cc3)CC2)CC1,16.2
6,CC(C)NCc1ccc(-c2ccc(NC(=O)c3cccc(Cl)c3)cc2)cc1,-2.83
7,O=C(/C=C/c1ccc(Cl)c(Cl)c1)NCCCN1CCC(c2c[nH]c3ccccc23)CC1,6.28
8,CC(C)(C)OC(=O)C1CCCN(Cc2ccc(-c3cccc(-c4nc5ccccc5[nH]4)c3)cc2)C1 (centres undefined),3.21
9,O=C(/C=C/c1ccc(Cl)c(Cl)c1)NCCCCCN1CCC(NC(=S)Nc2ccc(Cl)cc2)CC1,9.42
10,CCN(CCCN1CCCCC1)c1cc(C)nc(Nc2ccc(C)c(Cl)c2)n1,3.02
11,CN1CCN(Cc2cc(NC(=O)c3ccc(-c4ccc(Cl)cc4Cl)cc3)ccc2-c2ccccc2)CC1,6.54
12,CCN(CC)CCOc1ccc(NC(=O)c2oc3ccccc3c2C=Cc2ccccc2)cc1,4.92
13,Cc1cc(O)c(CN(C)Cc2ccc3c(c2)OCCO3)cc1C(C)C,4.86
14,NC1=NC(CCc2ccccc2)N(c2ccc(Cl)cc2)C(N)=N1 (centres undefined),7.41
15,CCc1ccc(NC(=O)c2cccc(CN3CCCN(CC4CCCCC4)CC3)c2)cc1,1.02
16,CC1(C)NC(N)=NC(=N)N1OCCc1ccc(N)cc1,5.6
17,O=C(Nc1cc(Cl)ccc1O)c1cc(-c2ccccc2O)no1,-2.41
18,CCN(CCCN1CCCCC1)c1cc(C)nc(Nc2ccc(C)cc2Cl)n1,9.81
19,O=C(NCC1CCC(C(=O)NC2CCCc3ccccc32)CC1)c1ccc(O)c(-c2ccc(Cl)c(Cl)c2)c1 (centres undefined),3.42
20,Cc1cccc2c1NC(=O)/C2=N/NC(=S)N(C)C,1.53

row,Compound,inhibition [%]
1,CCCC(=O)c1cnc2c(I)cccc2c1Nc1ccccc1C,3.51
2,CCN(CC)CCN(Cc1ccc(-c2ccc(C(F)(F)F)cc2)cc1)C(=O)Cn1c(CCc2cccc(F)c2F)nc(=O)c2sccc21,0.1
3,COCCN1CCC(CNCC(C)(C)c2nc(-c3ccc(Cl)c(O)c3)c(-c3ccncc3)[nH]2)CC1,7.22
4,CCCCCC(C)C(C)c1cc(O)c2c(c1)OC(C)(C)CC2(O)c1ccccn1 (centres undefined),1.35
5,O=C(O)C1Cc2c([nH]c3ccccc23)C(c2ccc(Cl)cc2Cl)N1 (centres undefined),3.99
6,CCn1c(-c2nonc2N)nc2c(-c3cc4ccccc4s3)ncc(C(=O)N3CCC(N)C3)c21 (centres undefined),82.2
7,CCCc1cn2c3c(cc(C(=O)N[C@@H](Cc4ccccc4)[C@H](O)CNC4CCCCC4)cc13)N(CC)S(=O)(=O)CC2,0.5
8,COc1ccc(Oc2ccccc2CNCC2CCN(CC3CCCCC3)CC2)cc1,6.31
9,CC(=O)Nc1ccc(C(=O)Nc2cccc(-c3ccc(-c4nc5cccc(C)c5[nH]4)cc3)c2)cn1,4.86
10,CCCCCCNC(=O)C1Cc2c([nH]c3ccc(F)cc23)C2(CCN(Cc3ccccc3)CC2)N1 (centres undefined),12.7
11,Cc1cccc2nc(-c3ccc(-c4cccc(CN5CCN(c6ccncc6)CC5)c4)cc3)[nH]c12,25.2
12,COc1ccc(CNCc2ccc(F)cc2)cc1-c1ccc(S(=O)(=O)NCCN2CCCC2)cc1,7.44
13,CCCN(Cc1nnc(-c2cccs2)o1)C(=O)CSc1nnnn1-c1ccc(C)c(C)c1,12.1
14,CC(C)N1CCC(NC(=O)N2CCCN(c3ncnc4cc(-c5ccccc5)sc34)CC2)CC1,2.91
15,COc1ccc(-n2ccnc2SCC(=O)Nc2cc(Cl)ccc2OC)c(OC)c1,2.64
16,Oc1ccc(Cl)cc1Nc1nc(C(F)(F)F)nc2ccccc12,1.75
17,CCOC(=O)c1c(C)n(-c2ccccc2)c2ccc(OC(=O)c3ccc(S(=O)(=O)N(CC)CC)cc3)cc12,4.6
18,COc1cc(C(=O)Nc2cccc(-c3nc4ccccc4[nH]3)c2)ccc1OC(C)=O,-0.73
19,O=C(/C=C/c1ccc(Cl)c(Cl)c1)NCCCCCN1CCC(NC(=O)c2ccc3ccccc3c2)CC1,0.51
